Paper PMC5540273 (PLoS ONE, 2017)
“And” between values parts separate entries of the source, which are not always exact repeats. Equal values may be shown once. Read-outs that look alike come from different tables or passages of the source.

How the values were obtained:
EIF2AK1 = conditions: concentration: 1 μM, replicates: in singlicate; n = 1
EPHA1 = conditions: concentration: 1 μM, replicates: in singlicate, n = 1
EPHA2 = conditions: concentration: 1 μM, replicates: in singlicate; n = 1
EPHA3 = conditions: concentration: 1 μM, replicates: in singlicate, n = 1
EPHA4 = conditions: concentration: 1 μM, replicates: in singlicate, n = 1
EPHA5 = conditions: concentration: 1 μM, replicates: in singlicate; n = 1
EPHA6 = conditions: concentration: 1 μM, replicates: in singlicate, n = 1
EPHA7 = conditions: concentration: 1 μM, replicates: in singlicate; n = 1
EPHA8 = conditions: concentration: 1 μM, replicates: in singlicate, n = 1
EPHB1 = conditions: concentration: 1 μM, replicates: in singlicate, n = 1
EPHB2 = conditions: concentration: 1 μM, replicates: in singlicate; n = 1
EPHB3 = conditions: concentration: 1 μM, replicates: in singlicate, n = 1
EPHB4 = conditions: concentration: 1 μM, replicates: in singlicate, n = 1
EPHB6 = conditions: concentration: 1 μM, replicates: in singlicate, n = 1
ERBB2 = conditions: concentration: 1 μM, replicates: in singlicate, n = 1
ERBB3 = conditions: concentration: 1 μM, replicates: in singlicate, n = 1
ERBB4 = conditions: concentration: 1 μM, replicates: in singlicate, n = 1
ERK1 = tested on: T1, ERK1; conditions: concentration: 1 μM, replicates: in singlicate; n = 1
T1 construct: gene MAPK3

ERK2 = tested on: T2, ERK2; conditions: concentration: 1 μM, replicates: in singlicate; n = 1
T2 construct: gene MAPK1

ERK3 = tested on: T3, ERK3; conditions: concentration: 1 μM, replicates: in singlicate, n = 1
T3 construct: gene MAPK6
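Further: KINOMEscan kinase panel screen.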

## COc1ccc(Nc2nccc(N3CCC(NC(=O)Nc4ccc5c(c4)OCO5)C3)n2)cc1 (stereo not shown) [GSK1379745]
EIF2AK1
  %Inh: 0%
EPHA1
  %Inh: 8%
EPHA2
  %Inh: 0%
EPHA3
  %Inh: 0%
EPHA4
  %Inh: 11%
EPHA5
  %Inh: 0%
EPHA6
  %Inh: 19%
EPHA7
  %Inh: 7%
EPHA8
  %Inh: 20%
EPHB1
  %Inh: 4%
EPHB2
  %Inh: 0%
EPHB3
  %Inh: 24%
EPHB4
  %Inh: 29%
EPHB6
  %Inh: 47%
ERBB2
  %Inh: 28%
ERBB3
  %Inh: 28%
ERBB4
  %Inh: 0%
ERK1
  %Inh: 3%
ERK2
  %Inh: 12%
ERK3
  %Inh: 14%

## Nc1nccc2scc(-c3ccc4c(c3)CCN4C(=O)Cc3cc(F)ccc3F)c12 [GSK2587663]
EIF2AK1
  %Inh: 0%
EPHA1
  %Inh: 11%
EPHA2
  %Inh: 17%
EPHA3
  %Inh: 0%
EPHA4
  %Inh: 12%
EPHA5
  %Inh: 0%
EPHA6
  %Inh: 25%
EPHA7
  %Inh: 6%
EPHA8
  %Inh: 20%
EPHB1
  %Inh: 7%
EPHB2
  %Inh: 10%
EPHB3
  %Inh: 34%
EPHB4
  %Inh: 27%
EPHB6
  %Inh: 59%
ERBB2
  %Inh: 14%
ERBB3
  %Inh: 0%
ERBB4
  %Inh: 46%
ERK1
  %Inh: 3%
ERK2
  %Inh: 0%
ERK3
  %Inh: 4%

## CC(C)N1CCC(n2cnc(-c3ccc(F)cc3)c2-c2ccnc(N)n2)CC1 [SB-223132]
EIF2AK1
  %Inh: 0%
EPHA1
  %Inh: 28%
EPHA2
  %Inh: 46%
EPHA3
  %Inh: 0%
EPHA4
  %Inh: 0%
EPHA5
  %Inh: 0%
EPHA6
  %Inh: 0%
EPHA7
  %Inh: 0%
EPHA8
  %Inh: 17%
EPHB1
  %Inh: 0%
EPHB2
  %Inh: 32%
EPHB3
  %Inh: 0%
EPHB4
  %Inh: 22%
EPHB6
  %Inh: 0%
ERBB2
  %Inh: 16%
ERBB3
  %Inh: 44%
ERBB4
  %Inh: 0%
ERK1
  %Inh: 0%
ERK2
  %Inh: 11%
ERK3
  %Inh: 0%

## COc1ccc(-c2nc3n(c2-c2ccncc2)CCC3)cc1 [SKF-104493]
EIF2AK1
  %Inh: 0%
EPHA1; 1 µM
  %Inh: 18% and 0%
EPHA2
  %Inh: 0%
EPHA3; 1 µM
  %Inh: 0% and 18%
EPHA4; 1 µM
  %Inh: 0% and 17%
EPHA5
  %Inh: 0%
EPHA6; 1 µM
  %Inh: 10% and 7%
EPHA7
  %Inh: 0%
EPHA8; 1 µM
  %Inh: 8% and 0%
EPHB1; 1 µM
  %Inh: 0% and 22%
EPHB2
  %Inh: 0%
EPHB3; 1 µM
  %Inh: 10% and 4%
EPHB4; 1 µM
  %Inh: 16% and 11%
EPHB6; 1 µM
  %Inh: 8% and 0%
ERBB2; 1 µM
  %Inh: 0% and 29%
ERBB3; 1 µM
  %Inh: 0% and 8%
ERBB4; 1 µM
  %Inh: 29% and 18%
ERK1
  %Inh: 0%
ERK2
  %Inh: 0%
ERK3; 1 µM
  %Inh: 0% and 9%

## CCc1nc(-c2cccc(N(C)S(=O)(=O)c3ccccc3)c2)c(-c2ccnc(Nc3ccc(N4CCN(C(C)=O)CC4)nc3)n2)s1 [GSK1645895]
EIF2AK1
  %Inh: 0%
EPHA1
  %Inh: 29%
EPHA2
  %Inh: 0%
EPHA3
  %Inh: 14%
EPHA4
  %Inh: 0%
EPHA5
  %Inh: 0%
EPHA6
  %Inh: 2%
EPHA7
  %Inh: 5%
EPHA8
  %Inh: 25%
EPHB1
  %Inh: 7%
EPHB2
  %Inh: 0%
EPHB3
  %Inh: 0%
EPHB4
  %Inh: 0%
EPHB6
  %Inh: 96.9%
ERBB2
  %Inh: 17%
ERBB3
  %Inh: 0%
ERBB4
  %Inh: 26%
ERK1
  %Inh: 0%
ERK2
  %Inh: 0%
ERK3
  %Inh: 0%

## O=C(NCCCN1CCCC1=O)c1cnc(NCc2cc(Cl)ccc2Cl)nc1NC1CCNCC1
EIF2AK1
  %Inh: 0%
EPHA1
  %Inh: 9%
EPHA2
  %Inh: 2%
EPHA3
  %Inh: 0%
EPHA4
  %Inh: 0%
EPHA5
  %Inh: 2%
EPHA6
  %Inh: 0%
EPHA7
  %Inh: 0%
EPHA8
  %Inh: 0%
EPHB1
  %Inh: 7%
EPHB2
  %Inh: 0%
EPHB3
  %Inh: 0%
EPHB4
  %Inh: 0%
EPHB6
  %Inh: 19%
ERBB2
  %Inh: 9%
ERBB3
  %Inh: 3%
ERBB4
  %Inh: 0%
ERK1
  %Inh: 0%
ERK2
  %Inh: 11%
ERK3
  %Inh: 0%

## COc1cc2ncnc(Nc3ccc(OCc4ccccc4Br)c(Cl)c3)c2cc1OC.Cl [GI261590]
EIF2AK1
  %Inh: 0%
EPHA1
  %Inh: 8%
EPHA2
  %Inh: 14%
EPHA3
  %Inh: 0%
EPHA4
  %Inh: 3%
EPHA5
  %Inh: 15%
EPHA6
  %Inh: 7%
EPHA7
  %Inh: 4%
EPHA8
  %Inh: 17%
EPHB1
  %Inh: 12%
EPHB2
  %Inh: 5%
EPHB3
  %Inh: 22%
EPHB4
  %Inh: 31%
EPHB6
  %Inh: 26%
ERBB2
  %Inh: 96.5%
ERBB3
  %Inh: 29%
ERBB4
  %Inh: 100%
ERK1
  %Inh: 0%
ERK2
  %Inh: 16%
ERK3
  %Inh: 0%

## Fc1cccc(COc2ccc(Nc3ncnc4cc[nH]c34)cc2Cl)c1
EIF2AK1
  %Inh: 23%
EPHA1
  %Inh: 2%
EPHA2
  %Inh: 15%
EPHA3
  %Inh: 0%
EPHA4
  %Inh: 18%
EPHA5
  %Inh: 20%
EPHA6
  %Inh: 7%
EPHA7
  %Inh: 4%
EPHA8
  %Inh: 1%
EPHB1
  %Inh: 9%
EPHB2
  %Inh: 20%
EPHB3
  %Inh: 0%
EPHB4
  %Inh: 22%
EPHB6
  %Inh: 19%
ERBB2
  %Inh: 100%
ERBB3
  %Inh: 11%
ERBB4
  %Inh: 83%
ERK1
  %Inh: 8%
ERK2
  %Inh: 24%
ERK3
  %Inh: 22%
